Calls of active or inactive are those of the source.
How the values were obtained:
[1] = small molecules captured by biotinylated probe aFSTL3 – biochemical, small-molecule microarray, fluorescence 635/667, stem cell growth factor project, primary screen (AID 1064); conditions: higher = more signal;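 note: measures binding of the biotinylated anti-FSTL3 antibody to printed compounds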
[2] = binders from COS7 lysate, DM2A8 probe, primary screen, torsin A project, cell lysate, small-molecule microarray, fluorescence 635/667 (AID 1065); conditions: higher = more signal, COS7 lysate expressing mutant human TOR1A
[3] = small molecules captured by biotinylated probe aFGF2 – biochemical, small-molecule microarray, fluorescence 635/667, stem cell growth factor project, primary screen (AID 1067); conditions: higher = more signal;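 note: measures binding of biotinylated aFGF2 protein to printed compounds on slides; z-score merges feature fluorescence and signal-to-noise across triplicate slides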
[4] = small molecules captured by biotinylated probe aFGF10 – biochemical, small-molecule microarray, fluorescence 635/667, stem cell growth factor project, primary screen (AID 1071); conditions: higher = more signal;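 note: score merges 667 nm spot intensity and signal to noise from triplicate slides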
[5] = biological target: Neurogenic locus notch homolog protein 2 (Homo sapiens) (UniProt Q04721); test: small molecules binding Notch2 protein – biochemical, small-molecule microarray, 635 nm fluorescence, stem cell growth factors, primary screen (AID 1073); conditions: higher = more signal
[6] = biological target: Pro-neuregulin-1, membrane-bound isoform (Homo sapiens) (UniProt Q02297); test: small molecules binding neuregulin-1 protein – biochemical, small-molecule microarray, fluorescence 635/667, psychiatric disease protein project, primary screen (AID 1075); conditions: NRG1 binding, 635 nm fluorescence, higher = more signal;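 note: score combines 667 nm spot fluorescence with signal to noise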
Pro-neuregulin-1, membrane-bound isoform (Homo sapiens), sequence (Q02297 whole entry, looked up, the tested form may be a part, canonical isoform): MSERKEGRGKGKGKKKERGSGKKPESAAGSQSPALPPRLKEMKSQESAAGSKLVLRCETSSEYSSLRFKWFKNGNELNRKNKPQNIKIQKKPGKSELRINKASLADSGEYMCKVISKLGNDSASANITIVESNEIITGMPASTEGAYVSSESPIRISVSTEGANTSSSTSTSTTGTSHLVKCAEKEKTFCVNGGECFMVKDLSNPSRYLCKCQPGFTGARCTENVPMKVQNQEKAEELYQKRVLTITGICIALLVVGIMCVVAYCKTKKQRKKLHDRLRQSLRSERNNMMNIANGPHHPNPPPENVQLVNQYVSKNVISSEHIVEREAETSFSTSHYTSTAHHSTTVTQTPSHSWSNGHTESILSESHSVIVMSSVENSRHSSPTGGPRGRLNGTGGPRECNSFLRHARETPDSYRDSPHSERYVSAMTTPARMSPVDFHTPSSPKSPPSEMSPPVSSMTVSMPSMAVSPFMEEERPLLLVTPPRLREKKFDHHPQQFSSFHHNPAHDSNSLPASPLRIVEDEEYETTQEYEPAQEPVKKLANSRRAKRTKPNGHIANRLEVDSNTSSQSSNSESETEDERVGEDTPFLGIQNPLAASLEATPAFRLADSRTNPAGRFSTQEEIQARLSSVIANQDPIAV

[7] = system: Neuregulin-1 EGF-like domain; test: small molecules binding NRG1 EGF domain – biochemical, small-molecule microarray, 635 nm fluorescence, primary screen (AID 1081); conditions: higher = more signal;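 note: binding of the protein to compounds printed on small-molecule microarray slides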
[8] = FRG1 expression reporter modulators in myotubes – cell-based, C2C12 myotubes, firefly/Renilla luciferase, luminescence, FRG1 inhibition for FSHD, primary screen (AID 1084); conditions: FRG1 promoter luciferase, higher = more signal, called active from +8 up or from −8 down
[9] = small molecules captured by biotinylated probe aFST – biochemical, small-molecule microarray, fluorescence 635/667, stem cell growth factor project, primary screen (AID 1086); conditions: higher = more signal;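 note: score merges 667 nm fluorescence with signal-to-noise of each printed compound spot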
[10] = binders of probe aHhip on microarray, primary screen, stem cell growth factor project, biochemical, small-molecule microarray, fluorescence 635/667 (AID 1087); conditions: higher = more signal;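 note: score merges spot fluorescence at 667nm with spot signal to noise ratio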
[11] = system: PRMT1 (protein arginine N-methyltransferase 1); test: small molecules binding arginine methyltransferase PRMT1 – biochemical, small-molecule microarray, 635 nm fluorescence, primary screen (AID 1088); conditions: higher = more signal;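 note: binding of Prmt1 protein to compounds spotted on small-molecule microarray slides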
[12] = growth effects on S. cerevisiae YJM789 – YJM789 clinical isolate, OD600, 24 h, basal, primary screen (AID 1089); conditions: higher = more signal, called active from +8 up or from −8 down;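 note: growth of clinical yeast isolate S. cerevisiae YJM 789 seeded 1000 cells per well; test concentration not given here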
[13] = S. pombe growth modifiers, basal conditions – strain 972, OD600, 24 h, no modulator, primary screen (AID 1090);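 note: basal condition with compound alone and no growth modifier present; test concentration not given here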; conditions: S. pombe 972 growth, higher = more signal, called active from +8 up or from −8 down
[14] = budding yeast growth modifiers under rapamycin – strain BY4716, OD600, 96 h, primary screen (AID 1091); note: test concentration not given here; conditions: S. cerevisiae BY4716 + rapamycin, higher = more signal, called active from +8 up or from −8 down
[15] = biological target: Torsin-1A-interacting protein 2 (Homo sapiens) (UniProt Q8NFQ8); test: small molecules binding lysate-expressed LULL1 – cell lysate, human LULL1 lysate, 635/667 nm fluorescence, primary screen (AID 1092); conditions: small-molecule microarray, hLULL1 lysate binding, 635 nm fluorescence; higher = more signal;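 note: probe is lysate of COS7 cells overexpressing human LULL1; score merges per-feature 667 nm fluorescence with signal-to-noise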
Torsin-1A-interacting protein 2 (Homo sapiens), sequence (Q8NFQ8 whole entry, looked up): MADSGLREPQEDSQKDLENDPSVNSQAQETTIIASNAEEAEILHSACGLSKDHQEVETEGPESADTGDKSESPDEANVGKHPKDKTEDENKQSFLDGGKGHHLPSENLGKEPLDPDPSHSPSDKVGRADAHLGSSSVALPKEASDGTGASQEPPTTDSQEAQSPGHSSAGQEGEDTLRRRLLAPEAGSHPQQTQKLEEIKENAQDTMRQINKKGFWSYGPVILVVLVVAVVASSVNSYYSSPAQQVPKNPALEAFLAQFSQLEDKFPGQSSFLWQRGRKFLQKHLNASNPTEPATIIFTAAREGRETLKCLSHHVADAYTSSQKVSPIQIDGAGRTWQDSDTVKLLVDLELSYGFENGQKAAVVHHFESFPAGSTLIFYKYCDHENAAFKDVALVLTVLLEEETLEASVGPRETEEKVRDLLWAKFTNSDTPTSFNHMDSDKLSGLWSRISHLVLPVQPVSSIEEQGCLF

[16] = optical density change of DRC41 E. coli – strain DRC41, OD650, 24 h, E. coli filamentation project, primary screen (AID 1093);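 note: MC1000 strain lacking acrAB efflux and sulA so SOS filamentation is blocked; test concentration not given here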; conditions: E. coli DRC41 growth, higher = more signal, called active from +8 up or from −8 down
[17] = probe aLefty2 binding to arrayed compounds – biochemical, biotinylated probe, 635/667 nm fluorescence, primary screen (AID 1094); conditions: small-molecule microarray, higher = more signal;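 note: score merges spot fluorescence near 667 nm with spot signal-to-noise ratio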
[18] = system: Noggin (protein binding on small-molecule microarray); test: small molecules binding Noggin protein – biochemical, 635/667 nm fluorescence, primary screen (AID 1095); conditions: 635 nm fluorescence, higher = more signal;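 note: score merges 667 nm feature fluorescence with signal to noise over triplicate slides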
[19] = biological target: Neurogenic locus notch homolog protein 3 (Homo sapiens) (UniProt Q9UM47); test: small molecules binding NOTCH3 protein – biochemical, 635/667 nm fluorescence, primary screen (AID 1096); conditions: small-molecule microarray, 635 nm fluorescence, higher = more signal
Neurogenic locus notch homolog protein 3 (Homo sapiens), sequence (Q9UM47 whole entry, looked up): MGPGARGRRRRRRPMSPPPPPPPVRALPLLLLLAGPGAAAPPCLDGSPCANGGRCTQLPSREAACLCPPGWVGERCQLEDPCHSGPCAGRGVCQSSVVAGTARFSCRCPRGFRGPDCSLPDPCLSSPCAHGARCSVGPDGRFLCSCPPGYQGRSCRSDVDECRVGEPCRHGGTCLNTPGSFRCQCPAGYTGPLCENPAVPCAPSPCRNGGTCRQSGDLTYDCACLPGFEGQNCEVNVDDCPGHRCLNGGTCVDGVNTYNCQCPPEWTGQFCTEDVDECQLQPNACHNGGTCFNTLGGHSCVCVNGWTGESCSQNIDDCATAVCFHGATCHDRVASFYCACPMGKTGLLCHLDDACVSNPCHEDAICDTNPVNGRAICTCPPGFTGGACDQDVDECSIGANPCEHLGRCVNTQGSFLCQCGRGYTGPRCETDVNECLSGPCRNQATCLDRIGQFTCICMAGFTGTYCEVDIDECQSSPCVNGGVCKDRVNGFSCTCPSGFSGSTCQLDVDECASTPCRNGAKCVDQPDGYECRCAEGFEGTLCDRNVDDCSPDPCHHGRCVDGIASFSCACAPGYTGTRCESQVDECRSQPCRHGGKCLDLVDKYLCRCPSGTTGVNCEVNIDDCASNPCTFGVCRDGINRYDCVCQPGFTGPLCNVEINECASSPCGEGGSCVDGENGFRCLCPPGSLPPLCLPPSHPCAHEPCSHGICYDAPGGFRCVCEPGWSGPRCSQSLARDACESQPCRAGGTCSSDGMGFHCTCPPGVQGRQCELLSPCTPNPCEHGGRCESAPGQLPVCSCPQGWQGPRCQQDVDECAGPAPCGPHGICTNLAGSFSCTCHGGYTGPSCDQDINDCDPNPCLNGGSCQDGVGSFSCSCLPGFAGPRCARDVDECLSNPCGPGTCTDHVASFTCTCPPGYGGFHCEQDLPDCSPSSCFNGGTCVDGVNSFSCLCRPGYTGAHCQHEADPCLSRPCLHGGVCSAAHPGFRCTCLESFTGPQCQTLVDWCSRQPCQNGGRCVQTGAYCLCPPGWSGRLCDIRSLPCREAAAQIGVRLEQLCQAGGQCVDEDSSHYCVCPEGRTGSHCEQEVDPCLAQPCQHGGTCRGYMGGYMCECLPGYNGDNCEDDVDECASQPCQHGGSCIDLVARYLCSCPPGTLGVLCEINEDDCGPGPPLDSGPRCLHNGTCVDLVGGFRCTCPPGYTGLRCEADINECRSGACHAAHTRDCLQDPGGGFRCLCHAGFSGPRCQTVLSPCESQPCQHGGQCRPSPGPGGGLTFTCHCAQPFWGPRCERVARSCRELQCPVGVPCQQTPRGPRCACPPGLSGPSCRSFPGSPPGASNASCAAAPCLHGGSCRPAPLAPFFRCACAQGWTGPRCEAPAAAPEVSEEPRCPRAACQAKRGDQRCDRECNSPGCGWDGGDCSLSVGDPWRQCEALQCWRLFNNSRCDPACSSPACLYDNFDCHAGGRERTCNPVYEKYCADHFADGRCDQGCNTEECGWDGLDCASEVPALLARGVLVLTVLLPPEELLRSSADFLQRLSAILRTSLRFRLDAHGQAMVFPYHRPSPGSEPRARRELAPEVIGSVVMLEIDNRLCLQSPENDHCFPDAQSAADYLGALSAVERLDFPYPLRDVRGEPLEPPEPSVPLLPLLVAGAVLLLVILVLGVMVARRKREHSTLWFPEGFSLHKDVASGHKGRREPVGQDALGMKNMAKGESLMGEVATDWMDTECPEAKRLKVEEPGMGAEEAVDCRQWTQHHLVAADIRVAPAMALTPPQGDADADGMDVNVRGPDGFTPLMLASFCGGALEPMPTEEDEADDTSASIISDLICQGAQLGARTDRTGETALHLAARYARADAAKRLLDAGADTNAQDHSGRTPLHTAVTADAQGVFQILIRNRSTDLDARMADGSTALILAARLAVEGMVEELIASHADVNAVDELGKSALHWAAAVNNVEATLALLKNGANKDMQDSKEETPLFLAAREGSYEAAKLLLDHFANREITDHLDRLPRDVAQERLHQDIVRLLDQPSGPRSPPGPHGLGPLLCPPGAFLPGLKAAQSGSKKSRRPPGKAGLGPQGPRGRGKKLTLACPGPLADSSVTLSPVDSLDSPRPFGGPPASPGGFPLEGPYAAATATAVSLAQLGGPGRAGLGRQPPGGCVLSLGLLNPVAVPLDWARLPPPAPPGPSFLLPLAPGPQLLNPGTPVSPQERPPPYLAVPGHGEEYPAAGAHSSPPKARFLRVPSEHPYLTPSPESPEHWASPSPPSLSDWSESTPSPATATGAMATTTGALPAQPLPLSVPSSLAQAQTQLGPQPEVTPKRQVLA

[20] = probe aEGFR binding to arrayed compounds – biochemical, biotinylated probe, 635/667 nm fluorescence, primary screen (AID 1097); conditions: small-molecule microarray, higher = more signal;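 note: probe is a biotinylated anti-EGFR antibody binding compounds printed on slides; score combines fluorescence near 667 nm and signal to noise of each spot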

## CCCCC(O)C1C=CC2C(=O)N(c3ccccc3)C(=O)C2N1Nc1ccccc1F (stereo not given)
[1]
  composite z-score: 1.12
[2]
  composite z-score: 0.0488
[3]
  composite z-score: 0.256
[4]
  composite z-score: 0.516
[5]
  composite z-score: 0.829
[6]
  composite z-score: 1.15
[7]
  composite z-score: 1.2
[8]
  z-score: 0.221 (inactive)
[9]
  composite z-score: 1.75
[10]
  composite z-score: 0.953
[11]
  composite z-score: 1.11
[12]
  z-score: -0.0377 (inactive)
[13]
  z-score: -0.579 (inactive)
[14]
  z-score: 1.03 (inactive)
[15]
  composite z-score: 2.99
[16]
  z-score: -0.825 (inactive)
[17]
  composite z-score: 0.648
[18]
  composite z-score: -0.0787
[19]
  composite z-score: 0.818
[20]
  composite z-score: 0.159

## COc1ccc([C@H]2C[C@H]3C(Br)=C[C@@H]2C(=O)[C@]32CO2)cc1
[1]
  composite z-score: 0.203
[2]
  composite z-score: 0.133
[3]
  composite z-score: -0.083
[4]
  composite z-score: -0.126
[5]
  composite z-score: -0.239
[6]
  composite z-score: -0.152
[7]
  composite z-score: -0.577
[8]
  z-score: 1.96 (inactive)
[9]
  composite z-score: 0.0125
[10]
  composite z-score: -0.0618
[11]
  composite z-score: -0.431
[12]
  z-score: 0.29 (inactive)
[13]
  z-score: -3.66 (inactive)
[14]
  z-score: -0.417 (inactive)
[15]
  composite z-score: -0.807
[16]
  z-score: 1.7 (inactive)
[17]
  composite z-score: -0.0561
[18]
  composite z-score: 0.101
[19]
  composite z-score: -0.282
[20]
  composite z-score: -0.217

## CN(C)C(=O)[C@]1(Cc2ccccc2CN=[N+]=[N-])N=C(c2ccc(OCCCO)cc2)O[C@@H]1c1ccccc1CN=[N+]=[N-]
[1]
  composite z-score: -0.0551
[2]
  composite z-score: 1.26
[3]
  composite z-score: 0.0858
[4]
  composite z-score: 1.18
[5]
  composite z-score: 1.43
[6]
  composite z-score: 0.559
[7]
  composite z-score: 1.27
[8]
  z-score: -1.45 (inactive)
[9]
  composite z-score: 1.64
[10]
  composite z-score: -0.318
[11]
  composite z-score: 1.56
[12]
  z-score: -0.0966 (inactive)
[13]
  z-score: -0.16 (inactive)
[14]
  z-score: 4.49 (inactive)
[15]
  composite z-score: 3.59
[16]
  z-score: -0.255 (inactive)
[17]
  composite z-score: 0.0112
[18]
  composite z-score: 1.18
[19]
  composite z-score: 1.11
[20]
  composite z-score: 0.0816

## [N-]=[N+]=Nc1ccccc1C[C@@]1(C(=O)NCCN2CCOCC2)N=C(c2ccc(OCCCO)cc2)O[C@@H]1c1ccccc1
[1]
  composite z-score: 0.234
[2]
  composite z-score: 0.205
[3]
  composite z-score: 0.146
[4]
  composite z-score: 0.409
[5]
  composite z-score: 1.59
[6]
  composite z-score: 1.6
[7]
  composite z-score: 1.24
[8]
  z-score: -1.23 (inactive)
[9]
  composite z-score: 1.01
[10]
  composite z-score: -0.286
[11]
  composite z-score: 1.55
[12]
  z-score: -2.58 (inactive)
[13]
  z-score: -4.77 (inactive)
[14]
  z-score: -1.77 (inactive)
[15]
  composite z-score: 3.27
[16]
  z-score: 1.26 (inactive)
[17]
  composite z-score: -0.0673
[18]
  composite z-score: 0.748
[19]
  composite z-score: 1.08
[20]
  composite z-score: 0.0371

## O=C1C2C=CC(C(O)c3c(F)cccc3Cl)N(Nc3ccccc3)C2C(=O)N1c1ccccc1 (stereo not given)
[1]
  composite z-score: -0.0072
[2]
  composite z-score: -0.0274
[3]
  composite z-score: 0.0363
[4]
  composite z-score: 0.354
[5]
  composite z-score: 1.7
[6]
  composite z-score: 1.86
[7]
  composite z-score: 1.25
[8]
  z-score: -3.84 (inactive)
[9]
  composite z-score: 1.09
[10]
  composite z-score: -0.359
[11]
  composite z-score: 1.56
[12]
  z-score: 0.269 (inactive)
[13]
  z-score: 0.211 (inactive)
[14]
  z-score: 0.395 (inactive)
[15]
  composite z-score: 3.43
[16]
  z-score: 0.063 (inactive)
[17]
  composite z-score: 0.0313
[18]
  composite z-score: 0.461
[19]
  composite z-score: 1.04
[20]
  composite z-score: -0.0251

From PubChem BioAssay
